Assay outcomes deposited in PubChem by National Center for Advancing Translational Sciences (NCATS).
CHX counter – Cycloheximide Counterscreen for Small Molecule Inhibitors of Shiga Toxin | cell reporter, cycloheximide protein synthesis inhibition counterscreen | 300,000 compounds, 12% hits | max response, %; in the data active means max response mostly above about 13%, no sharp cut-off; inactive means mostly below about 14%; further: read at 38.3 µM for the half of the compounds with a filed dose; 0% is about no effect
Pf growth 96h – Primary qHTS for delayed death inhibitors of the malarial parasite plastid, 96 hour incubation. Potency, µM (top dose mostly 28.7 µM), for the others: at the top dose activity change, negative = inhibition, actives largely listed as inhibitors. AID 504834, 2011. 320,000 compounds, 6.9% hits. P. falciparum luciferase reporter growth, 96 h; further: potency means the concentration at half of the fitted maximal effect; on the % scale 0 is the no-effect control and ±100 the full control effect
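P. falciparum expressing integrated firefly luciferase grown in erythrocytes (2% hematocrit, 0.05% parasitemia final) with compounds for 96 hours at 37 C, 5% CO2. Growth inhibition read as loss of luminescence after adding luciferase detection reagent.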
Shiga toxin inh – A qHTS for Small Molecule Inhibitors of Shiga Toxin | 290,000 compounds, 9.2% hits | AID 2315, 2010 | Vero cells, Shiga toxin protein synthesis inhibition reporter | inhibition, % at 38.7 µM; in the data active means inhibition mostly above about 28%, no sharp cut-off; inactive means mostly below about 43%; further: 0% is about no effect
HCMV antiviral – qHTS Assay for inhibitors of the human cytomegalovirus (HCMV). AID 1259415, 2018. activity change, negative = inhibition, % at 57.5 µM. 410,000 compounds, 4.5% hits. HFF cells, HCMV-luciferase reporter, 72 h; stronger effect = lower value; in the data active means activity change below about -60%; inconclusive means no clear call, values can overlap the other calls; inactive means above about -39%; further: on the % scale 0 is the no-effect control and ±100 the full control effect
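Luciferase read-out from HCMV-luciferase-infected HFFs (MOI 1 PFU/cell) 72 h post infection at 37C; compounds added after 16 h cell attachment; activity normalized between buffer-only basal and Salinomycin (10uM) inhibitor controls.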
Pf growth 48h – Primary qHTS for delayed death inhibitors of the malarial parasite plastid, 48 hour incubation. P. falciparum luciferase growth in erythrocytes, 48 h. Potency, µM (top dose mostly 28.7 µM), without a hit: at the highest dose activity change, negative = inhibition, actives largely listed as inhibitors. 310,000 compounds, 5.9% hits. AID 504832, 2011; further: potency means the concentration at half of the fitted maximal effect; on the % scale 0 is the no-effect control and ±100 the full control effect
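Growth was read as firefly luciferase luminescence after a 48 h, 37 C, 5% CO2 exposure of compounds to reporter-bearing P. falciparum cultures (0.1% parasitemia, 2% hematocrit final) in Albumax-supplemented RPMI 1640.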
* hit, by the source's call. Only some compounds are listed: those with a hit (about 20% of all), similar ones and a draw of the others. Unless noted, the call rests on the fitted dose curve; in most records, active means well fitted inhibition curve with a large enough effect; inconclusive means small, poorly fitted or top-dose-only effect, or another doubt; inactive means no such curve, though single readings can be large or run the other way.

Screening CC(C)Nc1nnc(SCC(=O)Nc2ccc(F)cc2)s1 returned CHX counter 6, Pf growth 96h -29%, Shiga toxin inh 9, HCMV antiviral 37 and Pf growth 48h inconclusive.
`COc1ccc(S(=O)(=O)N2CCC(n3cnc4cc(C(F)(F)F)ccc43)CC2)cc1` gave CHX counter -2, Pf growth 96h -6%, Shiga toxin inh -12, HCMV antiviral -30 and Pf growth 48h 5.2µM*.
For O=C(CSc1nc2ccccc2[nH]1)c1ccc(Cl)s1 the results were CHX counter 39*, Shiga toxin inh 86*, HCMV antiviral -25 and Pf growth 48h inconclusive.
`C=CCn1c(Cc2cccs2)nnc1SCC(=O)c1ccc(F)cc1` gave CHX counter 15*, Pf growth 96h -33%, Shiga toxin inh 29, HCMV antiviral -29 and Pf growth 48h 1%.
For COCCNc1nc(C)c(C(C)=O)s1 the results were CHX counter -1, Pf growth 96h 28%, Shiga toxin inh -10, HCMV antiviral -2 and Pf growth 48h 20%.
Screening CC(=O)c1ccc(NC2=NCCCS2)cc1 returned CHX counter 15, Pf growth 96h 20%, Shiga toxin inh 10, HCMV antiviral 34 and Pf growth 48h 76%.
Screening COc1ccc(-n2c(=O)c3c(c4cc(OC)ccc4n3C)n(C)c2=O)cc1 returned HCMV antiviral 5.
For O=C(Cn1cccc1C(=O)c1ccccc1)NCc1ccccc1 the results were CHX counter 9, Shiga toxin inh 22 and HCMV antiviral 17.
O=C(NCc1ccccc1F)Nc1nnc([C@H]2C[C@H](O)[C@@H](CO)O2)s1 was read as HCMV antiviral -93*.
Screening O=C1C2C3c4ccccc4C(c4ccccc43)[C@@H]2C(=O)N1c1cccnc1 (stereo not given in full) returned CHX counter 1, Pf growth 96h 250%, Shiga toxin inh -1, HCMV antiviral -28 and Pf growth 48h -2%.
`CC(C)C(=O)N=c1sc2cc(F)cc(F)c2n1C` gave CHX counter -1, Pf growth 96h 13%, Shiga toxin inh 9 and HCMV antiviral inconclusive.
For COc1cccc(-c2cc(=O)c3cc(NC(=O)c4cccnc4)ccc3[nH]2)c1 the results were CHX counter 4 and Shiga toxin inh inactive.
`COc1ccc2ccc(O)c(CN3CC=C(c4ccccc4)CC3)c2c1` gave CHX counter 12, Pf growth 96h inconclusive, Shiga toxin inh -4, HCMV antiviral -35 and Pf growth 48h 1.7µM*.
`CC1=CN2C(=N)/C(=C/c3ccc([N+](=O)[O-])o3)C(=O)N=C2S1` gave CHX counter 13, Pf growth 96h -27%, Shiga toxin inh 18, HCMV antiviral -96* and Pf growth 48h 14%.
c1ccc(Cn2nnc(-c3ccccc3)n2)cc1 was read as CHX counter 35*, Pf growth 96h 52%, Shiga toxin inh 94*, HCMV antiviral 23 and Pf growth 48h 88%.
For COc1ccc(CCNc2oc(COc3ccccc3F)nc2C#N)cc1 the results were CHX counter 15*, Pf growth 96h inconclusive, Shiga toxin inh 30, HCMV antiviral -3 and Pf growth 48h -3%.
For COC(=O)C1=C(c2ccc(F)cc2F)C[C@@H]2CC[C@H]1N2C(=O)NCc1ccc(F)cc1 the results were Pf growth 96h 4%, HCMV antiviral -9 and Pf growth 48h inconclusive.
`O=C/C=C/c1c(-c2ccccc2)cc2oc3ccccc3cc1-2` gave CHX counter 27*, Pf growth 96h inconclusive, Shiga toxin inh 77, HCMV antiviral -12 and Pf growth 48h inconclusive.
Screening O=C1CC(C(=O)Nc2ccccc2)C2(CCCC2)O1 (stereo not given) returned CHX counter -3, Pf growth 96h 11%, Shiga toxin inh -3, HCMV antiviral 8 and Pf growth 48h 6%.
`CC(=O)O[C@H]1C(=O)[C@@]2(C)[C@H]([C@H](OC(=O)c3ccccc3)[C@]3(O)C[C@H](OC(=O)[C@H](O)C(NC(=O)c4ccccc4)c4ccccc4)C(C)=C1C3(C)C)[C@]1(OC(C)=O)CO[C@@H]1C[C@@H]2O` (stereo not given in full) gave CHX counter 2, Pf growth 96h 0.074µM*, Shiga toxin inh 1, HCMV antiviral -83* and Pf growth 48h 0.1µM*.
Screening CC(NC(=O)c1ccncc1)c1ccc(Br)cc1 (stereo not given) returned HCMV antiviral 19.
Screening CCOc1ccccc1OCCNC1CCCC1 returned CHX counter -6, Pf growth 96h -1%, Shiga toxin inh -11, HCMV antiviral -19 and Pf growth 48h -2%.
Cc1ccc(Nc2nc(-c3ccccc3)cs2)nc1 was read as CHX counter 27*, Pf growth 96h 78%, Shiga toxin inh 36, HCMV antiviral 8 and Pf growth 48h 138%.
Screening Cc1ccc(S(=O)(=O)N(C)C)cc1NC(=O)c1cncc(Br)c1 returned CHX counter -5, Pf growth 96h 13µM*, Shiga toxin inh -13, HCMV antiviral inconclusive and Pf growth 48h 13µM*.
Screening COc1ccccc1OCCCCn1c(-c2ccc(Cl)cc2)nc2ccccc2c1=O returned HCMV antiviral -14.
CC(C)OCCCNC(=S)NNC(=O)c1ccc(Cl)c(Cl)c1 was read as CHX counter 29*, Pf growth 96h -16%, Shiga toxin inh 66*, HCMV antiviral 12 and Pf growth 48h 46%.
For CC(C)CNC(=O)c1ccc(Cl)c(Cl)c1 the results were CHX counter -3, Pf growth 96h -22%, Shiga toxin inh 34, HCMV antiviral 18 and Pf growth 48h 1%.
Screening Cc1nc(C)c(C(=O)N2CCCC(CCC(=O)NCc3ccc(F)c(F)c3)C2)s1 (stereo not given) returned CHX counter 3, Pf growth 96h 9.3µM*, Shiga toxin inh 15, HCMV antiviral -5 and Pf growth 48h -4%.
COc1ccc(F)cc1-c1cc(NC=O)c2ncc(-c3cc(OC)c(OC)c(OC)c3)n2c1 was read as HCMV antiviral -76*.
Screening Clc1ccc2nc(CN3CCCc4ccccc43)cn2c1 returned CHX counter 23*, Pf growth 96h -9%, Shiga toxin inh 56*, HCMV antiviral -31 and Pf growth 48h inconclusive.
For COc1ccc(CNC(=O)C2CCCN(c3nn4c(=O)cc(C)nc4s3)C2)cc1 (stereo not given) the results were CHX counter -1, Pf growth 96h 9.3µM*, Shiga toxin inh -5, HCMV antiviral 0 and Pf growth 48h -14%.
Screening CC1(C)Cc2nc(Cl)c(C(N)=O)cc2CO1 returned CHX counter -2, Pf growth 96h 34%, Shiga toxin inh -4, HCMV antiviral 13 and Pf growth 48h 54%.
